AmpC inh no detg: blocks E. coli AmpC beta-lactamase in detergent-free assay; actives 0.52% (n = 330,000); P00811; Potency, µM (titrated, usually from 57.1 µM), inactives show at the highest dose activity change, negative = inhibition, actives largely listed as inhibitors; AmpC nitrocefin hydrolysis, absorbance 480 nm, 0.0001% Triton;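 also: plate controls were no compound for no effect and no enzyme for full effect; nearly all actives have a fitted effect of over 20% in size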
Target sequence (P00811 whole entry, looked up): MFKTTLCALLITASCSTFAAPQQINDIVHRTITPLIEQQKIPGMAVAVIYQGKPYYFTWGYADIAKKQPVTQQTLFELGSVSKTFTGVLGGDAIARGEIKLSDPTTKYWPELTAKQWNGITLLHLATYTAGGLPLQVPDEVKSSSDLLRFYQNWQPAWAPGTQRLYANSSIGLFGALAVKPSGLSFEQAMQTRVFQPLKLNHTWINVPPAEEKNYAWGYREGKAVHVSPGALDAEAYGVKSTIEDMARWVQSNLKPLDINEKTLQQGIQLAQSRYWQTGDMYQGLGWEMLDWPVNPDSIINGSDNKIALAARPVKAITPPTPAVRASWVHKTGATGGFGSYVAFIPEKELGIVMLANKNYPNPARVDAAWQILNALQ
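AmpC (5.3 nM in the dispensed reagent) in 20 mM phosphate pH 7.0 with 0.01% (detergent screen) or 0.0001% Triton X-100 was preincubated with compounds for 15 min at room temperature. Nitrocefin was then added from an 800 uM solution, and hydrolysis was followed at 480 nm.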
AmpC detergent: blocks E. coli AmpC beta-lactamase in detergent assay | P00811 | AmpC hydrolysis of nitrocefin, absorbance 480 nm, 0.01% Triton | Potency, µM (highest dose often 114 µM), for inactives: at the highest dose activity change, negative = inhibition, actives largely listed as inhibitors | actives 0.041% (n = 370,000) | AID 485294;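 also: 0% = no-compound wells and -100% = no-enzyme wells; nearly all actives have a fitted effect of over 25% in size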
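20 mM phosphate pH 7.0 + 0.01% (detergent screen) or 0.0001% Triton X-100; 5.3 nM AmpC reagent; cpd preinc 15 min RT; nitrocefin (800 uM stock) to start; A480 q20 s × 4 min; Activity was normalised to no-enzyme and no-compound control wells.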
Pf growth 96h: inhibits malaria parasite growth, 96 h. P. falciparum luciferase reporter growth, 96 h. Potency, µM (series often up to 28.7 µM), inactives show at the top dose activity change, negative = inhibition, hits mostly inhibitors. actives 6.9% (n = 320,000)
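96 h incubation, 37 C, 5% CO2, of luciferase-reporter P. falciparum-infected RBCs (2% hematocrit, 0.05% parasitemia final) with test compounds; endpoint luminescence.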
AMA1 RON2 block: AMA1-RON2 (P. falciparum) interaction inhibition; Potency, µM (titrated, usually from 58.2 µM), for the others: at the highest dose activity change, negative = inhibition, most hits filed as inhibitors; AID 720542; AlphaScreen AMA1-biotinylated RON2 peptide binding; actives 0.2% (n = 360,000);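 also: 0% = vehicle wells and -100% = peptide control; nearly all actives have a fitted effect of over 45% in size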
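AMA1 (3D7) with his tag at 25 nM final met compounds first, then biotinylated RON2 peptide at 25 nM; detection used donor plus acceptor beads, 10 µg/mL apiece, read by AlphaScreen after 30 min at room temperature.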
HCV inhibitor: HCV inhibition. Huh7.5.1 HCVcc-Cre infection, luciferase reporter, 44 h. Potency, µM (top dose mostly 41.8 µM), for the others: at the highest dose activity change, negative = inhibition, most hits filed as inhibitors. actives 3.4% (n = 340,000). AID 651820
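1,000 cells/well; 4 h culture; + compound; + HCVcc-Cre (~0.5 moi); 44 h; luciferase substrate, RT 15 min; read 15 sec.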
Pf growth 48h: inhibits P. falciparum growth in the first generation, 48 h. AID 504832. Potency, µM (doses to about 28.7 µM), without a hit: at the highest dose activity change, negative = inhibition, most hits filed as inhibitors. actives 5.9% (n = 310,000). P. falciparum luciferase growth in erythrocytes, 48 h
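Luminescence readout; reporter = integrated firefly luciferase in P. falciparum. RBC culture at 2% hematocrit, 0.1% parasitemia final, 37 C/5% CO2; decreased signal taken as growth inhibition.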
Starred values were filed as active, the others as inactive; ? = inconclusive; . = no result given; [ ] = dose if it differs, or a comment. Most compounds without a hit are left out; they make up all but 11% or so of the library. Calls follow the shape of the dose curve; as a rule, active = well fitted curve in the direction sought with a large enough effect; inconclusive = small, poorly fitted or top-dose-only effect, or another doubt; inactive = no such curve, though single readings can be large; an effect the other way counts as inactive or inconclusive. Unless noted, % is scaled to controls: 0 for no effect and ±100 for the full control effect; potency is read from the fitted curve at half-maximal effect.

SMILES	AmpC inh no detg	AmpC detergent	Pf growth 96h	AMA1 RON2 block	HCV inhibitor	Pf growth 48h
Nc1[nH]c2cc([N+](=O)[O-])ccc2c1-c1ccccn1	-31.8%	-5.9%	?	0.4%	12.6µM*	?
CCCCOC(=O)C1=C(C)NC(=O)NC1c1ccc(N(C)C)cc1 (centres undefined)	-2.2%	0.5%	175.5%	-11.5%	-1.9%	18.3%
C#CC(=O)N(c1cccc(OC)c1)C(C(=O)NC1CCCC1)c1cccs1 (centres undefined)	5.5%	-2.7%	?	-3.7%	0.562µM*	30.6%
COc1ccccc1Cn1nnc2c(=O)[nH]c(C3CCN(C(=O)c4ccccc4Cl)CC3)nc21	78.4%	?	2.7%	-5.1%	-15.7%	9.28µM*
Cc1[nH]c2ccccc2c1C(=O)C(=O)NCc1ccco1	-10.8%	5.1%	11.7µM*	-0.1%	10.9%	3.3%
Cc1ccccc1-c1cc(C(=O)Nc2sc(C(=O)OC(C)C)c(C)c2C#N)c2ccccc2n1	-38.4%	?	-1.7%[5.75 µM]	-29.6%	12.6µM*	-9.6%
O=C(Nc1cccc(Cl)c1Cl)c1cc(S(=O)(=O)N2CCC3(CC2)OCCO3)ccc1F	.	9.5%	.	.	.	.
COc1cccc(CNC(=O)Cn2c(=O)ccc3cc(S(=O)(=O)N4CCCC4)ccc32)c1	.	4.0%	.	.	.	.
COc1ccccc1NC(=O)C(Sc1ccccc1)c1ccccc1 (centres undefined)	-25.9%	?	?	-3.3%	-11.4%	?
COc1ccc(-c2noc(CSc3nnc(C)n3-c3ccc(F)cc3)n2)cc1	.	4.9%	.	.	.	.
CCOC(=O)CC(NC(=O)c1cc2c(=O)n3cccc(C)c3nc2s1)c1ccc(OCC)c(OC)c1 (centres undefined)	.	15.2%	.	.	.	.
CCCCCCCC(=O)Nc1cc(C(=O)NCc2ccc(C)cc2)ccc1N1CCC2(CC1)CC(c1ccccc1)=NO2	-34.4%	-1.4%	?	-7.2%	10.1%	-15.2%
Clc1ccc(CSc2cc3c(nn2)-c2ccccc2CC3)cc1Cl	0.316µM*	4.6%	11.7%	24.0%	-4.9%	-6.8%
Nc1c(C(=O)Nc2ccccc2)c2nc3ccccc3nc2n1-c1ccc(O)cc1	6.5%	-1.2%	-18.8%	45.5%	?	13.1µM*
COC(=O)CN1C(=O)CSc2ncccc21	7.0%	-2.1%	0.5%	6.5%	-4.9%	19.0%
Cc1cc(C)cc(NC(=O)C(Cc2ccccc2)N2Cc3ccccc3C2=O)c1 (centres undefined)	.	-0.4%	.	.	.	.
Cc1cn2c(=O)cc(COC(=O)c3cccc(NC(=O)c4ccc(C(C)(C)C)cc4)c3)nc2s1	.	0.9%	.	.	.	.
CNC(=S)N/N=C/c1ccc(-c2ccc(Cl)c([N+](=O)[O-])c2)o1	-24.2%	-7.4%	-26.5%	53.8%	?	?
NNC(=O)c1cc2c(s1)-c1cc(Cl)ccc1SC2	-17.0%	6.1%	-3.8%	96.2%	1.3%	9.28µM*
Cc1ccc(C(=O)n2nc(C)c(S(=O)(=O)N3CCOCC3)c2C)cc1	.	16.7%	.	.	.	.
COc1ccc(-c2c(C)nn3c(NC4CCCC4)cc(C)nc23)cc1OC	158.7%	-4.5%	?	-10.6%	10µM*	?
COc1cc(-c2nc3ccc(C)cn3c2NCc2ccccc2)ccc1SC1CCCCC1	17.9%	?	4.65µM*	-1.9%	-24.5%	?
CCCCCc1ccc(S(=O)(=O)NCCc2ccncc2)cc1	5.3%	2.1%	.	-3.4%	10µM*	-6.1%
Cc1cccc(N(C)S(=O)(=O)c2ccc(-c3cnc(C4CC4)o3)cc2)c1	56.7%	0.6%	14.7µM*	0.0%	?	-0.1%
Brc1ccc(OCCCCN2CCCCC2)cc1	10.2%	-6.5%	5.22µM*	-1.8%	-9.6%	-27.2%
SMILES	AmpC inh no detg	AmpC detergent	Pf growth 96h	AMA1 RON2 block	HCV inhibitor	Pf growth 48h
CC(=O)c1c(C)[nH]c(C(=O)OCC(=O)Nc2ccc(C)cc2[N+](=O)[O-])c1C	-14.5%	?	1.1%	8.3%	2.82µM*	13.5%
CCOC(=O)N1CCN(C(=O)CN(c2ccc(C)cc2C)S(=O)(=O)c2ccccc2)CC1	.	-11.6%	.	.	.	.
Cc1cc(C)c(S(=O)(=O)N2CCN(C(=O)C3COc4ccccc4O3)CC2)c(C)c1 (centres undefined)	-15.8%	-10.3%	0.2%	-1.4%	11.2µM*	?
S=C(NCc1ccccc1)NCc1cccc(Cl)c1	-50.2%	-1.9%	3.7µM*	-3.2%	-21.8%	8.6%
COc1ccc(Nc2ncnc3c2cnn3C)c(OC)c1	.	-3.4%	.	.	.	.
COC(=O)c1ccc(C(=O)OC)c(NC(=O)CN(C)Cc2ccc(Cl)c(Cl)c2)c1	-23.5%	-9.2%	?	11.3%	5.3%	10.4µM*
CCCCN(CC)C(=O)Nc1ccc2c(c1)N(C)C(=O)c1ccccc1S2	.	20.2%	.	.	.	.
C=CC[n+]1c(-c2ccc(C)cc2)csc1Nc1c(C)n(C)n(-c2ccccc2)c1=O	-8.1%[11.4 µM]	-14.2%	-17.6%	-15.0%	-27.2%	-0.1%
C/C=C(/C)C(=O)O[C@@H]1c2c(ccc3ccc(=O)oc23)OC(C)(C)[C@@H]1OC(=O)/C(C)=C\C	34.1%	?	6.57µM*	-9.1%	22.4µM*	6.57µM*
CCn1c(SCc2ccccc2)nnc1C1CCCCC1	5.1%	6.9%	9.28µM*	3.3%	4.9%	?
O=C(Nc1ccccc1)C1CCCCN1S(=O)(=O)c1ccccc1 (centres undefined)	-25.6%	-14.6%	3.2%	-7.2%	3.3%	-4.6%
Cc1c(NS(=O)(=O)c2ccccc2)cc(C(C)C)c(O)c1S(=O)(=O)c1ccc(Cl)cc1	.	6.6%	.	.	.	.
CC(=O)c1ccc(NC(=O)Cn2cnc3nc4c(cc3c2=O)CC(C)CC4)cc1 (centres undefined)	.	12.4%	.	.	.	.
CC1CCCCN1S(=O)(=O)c1ccc(C(=O)Nc2nnc(-c3ccncc3)o2)cc1 (centres undefined)	-27.2%	-1.5%	?	65.9%	-17.6%	?
Cc1cc(C)c(NC(=O)CSc2nnc(CNC(=O)c3ccco3)o2)c(C)c1	-2.0%	-2.7%	9.28µM*	10.0%	5.8%	-20.2%
COc1ccc(CNC(=O)Cn2c(=O)oc3cc(S(=O)(=O)NCc4ccccc4)ccc32)cc1	.	3.4%	.	.	.	.
CC(=O)c1ccc(N2CCN(C(=O)Nc3cn(CC(C)C)c(=O)c4ccccc34)CC2)cc1	.	11.6%	.	.	.	.
CSc1ccc(Cl)c(C(=O)Nc2ccc(Cl)cn2)c1	-1.8%	4.2%	7.38µM*	-7.1%	-19.1%	11.4%
